Unmarked numbers belong to inactive results. Activity calls are given as the source filed them.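 How the source made its calls: active means activity change under -35% in any replicate well, with more than 20 beads read in that well; inactive means the rest.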
The molecules below were run against Caspase recruitment domain-containing protein 9 (Homo sapiens) + E3 ubiquitin-protein ligase TRIM62 (Homo sapiens) (UniProt Q9H257+Q9BVG3) (assay: CARD9/TRIM62 protein interaction inhibitors – cell lysate, HEK293FT lysates, Luminex bead ELISA, primary screen (AID 1259341;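 further: PE anti-Flag signal of Flag-CARD9 captured by myc-TRIM62 beads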)). Conditions: PE fluorescence, hits give low values, concentration not given here.
Chain of Caspase recruitment domain-containing protein 9 (Homo sapiens) + E3 ubiquitin-protein ligase TRIM62 (Homo sapiens) (Q9BVG3 whole entry, looked up, the tested form may be a part): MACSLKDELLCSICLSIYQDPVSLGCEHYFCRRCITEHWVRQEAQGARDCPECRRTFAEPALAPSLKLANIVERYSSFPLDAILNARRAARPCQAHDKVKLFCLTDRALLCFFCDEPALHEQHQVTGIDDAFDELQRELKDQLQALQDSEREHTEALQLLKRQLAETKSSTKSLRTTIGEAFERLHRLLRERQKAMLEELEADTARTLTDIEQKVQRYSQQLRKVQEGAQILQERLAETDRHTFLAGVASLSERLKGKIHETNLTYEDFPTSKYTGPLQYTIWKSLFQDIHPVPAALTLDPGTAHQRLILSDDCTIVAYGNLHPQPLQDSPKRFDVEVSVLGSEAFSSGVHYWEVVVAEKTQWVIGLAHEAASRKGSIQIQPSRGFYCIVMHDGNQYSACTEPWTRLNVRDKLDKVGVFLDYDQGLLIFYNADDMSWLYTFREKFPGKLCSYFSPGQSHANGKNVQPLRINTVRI
Chain of Caspase recruitment domain-containing protein 9 (Homo sapiens) + E3 ubiquitin-protein ligase TRIM62 (Homo sapiens) (Q9H257 whole entry, looked up, the tested form may be a part): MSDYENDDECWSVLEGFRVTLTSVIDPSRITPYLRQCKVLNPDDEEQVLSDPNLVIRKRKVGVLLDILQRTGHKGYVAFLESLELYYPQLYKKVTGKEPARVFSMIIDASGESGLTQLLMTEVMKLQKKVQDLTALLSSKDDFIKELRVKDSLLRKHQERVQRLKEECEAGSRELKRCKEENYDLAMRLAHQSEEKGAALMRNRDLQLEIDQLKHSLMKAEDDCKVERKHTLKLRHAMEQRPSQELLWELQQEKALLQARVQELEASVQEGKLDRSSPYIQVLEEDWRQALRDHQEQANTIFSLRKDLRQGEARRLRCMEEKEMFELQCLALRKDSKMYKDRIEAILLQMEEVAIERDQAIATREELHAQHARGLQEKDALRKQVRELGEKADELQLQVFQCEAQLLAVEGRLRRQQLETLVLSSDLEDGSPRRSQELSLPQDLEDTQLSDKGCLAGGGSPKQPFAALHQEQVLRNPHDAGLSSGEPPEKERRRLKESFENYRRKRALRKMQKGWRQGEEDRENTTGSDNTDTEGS

Compared with Cc1ccc(N2NC(c3ccc(Br)cc3)=CCC2=O)cc1, Cc1ccc(Nc2nc(C(=O)Nc3ccc(Br)cc3)nc3ccccc23)cc1 is higher in activity change, negative = inhibition: -5.75% for the first, 4.69% for the second.

Going from O=C1c2cccnc2C(=O)N1Cc1ccc(S(=O)(=O)NCc2ccco2)cc1 to O=C(NCc1ccco1)c1ccc(S(=O)(=O)N2CCOCC2)cc1, the activity change, negative = inhibition falls from 29.2% to 19.9%.

First: O=C(Nc1nc(-c2ccco2)c(-c2ccco2)s1)C1CCC1
Second: O=C(Nc1cccc2ccccc12)NC1CC1
The activity change, negative = inhibition of the first is lower: -9.96% for the first, -2.1% for the second.

Going from C[C@H](CO)N1C[C@H](C)[C@@H](CN(C)CC2CCCCC2)OCCCC[C@H](C)Oc2ccc(NS(=O)(=O)c3cccs3)cc2C1=O to O=C(Cc1ccc(S(=O)(=O)N2CCOCC2)s1)Nc1nc2c(s1)CCCC2, the activity change, negative = inhibition falls from 9.64% to -0.777%.

Compared with O=C(NCCc1ccco1)c1ccc(OCc2cn3ccccc3n2)cc1, N#Cc1c2ccc(OCC(=O)NCc3ccco3)cc2n2ccccc12 is higher in activity change, negative = inhibition: 0.111% for the first, 0.334% for the second.

Going from Cc1noc(CN(C)C(=O)c2cc(-c3ccco3)nc3c(C)c(Cl)ccc23)n1 to O=C(COC(=O)c1cc(-c2cccs2)nc2ccccc12)NCc1ccco1, the activity change, negative = inhibition rises from -1.57% to -1.49%.

Compared with Cc1ccc(Cc2cnc(N)s2)o1, O=C(NCc1ccco1)[C@@H]1CSC2c3ccccc3C(=O)N21 (stereo partly drawn) is lower in activity change, negative = inhibition: 18.6% for the first, -0.672% for the second.

Going from O=C(O)c1ccccc1SC1CC(=O)N(Cc2ccccc2)C1=O (stereo not drawn) to CC1(C)Cc2ccccc2-c2nc(-c3ccccc3)oc(=O)c21, the activity change, negative = inhibition falls from 6.92% to -0.338%.

Compared with O=C(Cn1cncc1-c1ccc([N+](=O)[O-])cc1)Nc1ccccc1F, O=[N+]([O-])c1cccc(-c2nnc3ccc4ccccc4n23)c1 is lower in activity change, negative = inhibition: 4.4% for the first, -7.69% for the second.

First: CCCN1CCc2nc(SCc3nc(-c4ccc(OC)cc4OC)oc3C)[nH]c(=O)c2C1
Second: CCOc1ccc(CNc2nc(-c3nnc(-c4ccc(F)cc4)o3)nc3ccccc23)cc1
The activity change, negative = inhibition of the first is lower: -0.271% for the first, 14.1% for the second.

First: N#Cc1c(NC(=O)CSc2nc3ccccc3o2)sc2c1CCC2
Second: FC(F)(F)c1cc(Cl)c2nnc(C(F)(F)Cl)n2c1
The activity change, negative = inhibition of the first is higher: 2.26% for the first, 1.08% for the second.

For NC(=O)C1(N2CCCCC2)CCN(c2ncc(NC(=O)c3ccccc3)cc2C(=O)O)CC1, the activity change, negative = inhibition was -57.3% (active).

From PubChem BioAssay AID1259341 (Broad Institute, 2017)
